Compounds with a hit are over-represented: about 18% of the library has one in this group of screens.
TDP1 inh: qHTS Assay for Inhibitors of Tyrosyl-DNA Phosphodiesterase (TDP1); Tyrosyl-DNA phosphodiesterase 1 (Homo sapiens), Q9NUW8; recombinant TDP1, AlphaScreen DNA substrate cleavage; Potency, µM (series often up to 130 µM), actives largely listed as inhibitors; hit rate 0.28% among 350,000; AID 485290, 2010; also: nearly all actives have a fitted effect of over 40% in size
Target sequence (Q9NUW8 whole entry, looked up): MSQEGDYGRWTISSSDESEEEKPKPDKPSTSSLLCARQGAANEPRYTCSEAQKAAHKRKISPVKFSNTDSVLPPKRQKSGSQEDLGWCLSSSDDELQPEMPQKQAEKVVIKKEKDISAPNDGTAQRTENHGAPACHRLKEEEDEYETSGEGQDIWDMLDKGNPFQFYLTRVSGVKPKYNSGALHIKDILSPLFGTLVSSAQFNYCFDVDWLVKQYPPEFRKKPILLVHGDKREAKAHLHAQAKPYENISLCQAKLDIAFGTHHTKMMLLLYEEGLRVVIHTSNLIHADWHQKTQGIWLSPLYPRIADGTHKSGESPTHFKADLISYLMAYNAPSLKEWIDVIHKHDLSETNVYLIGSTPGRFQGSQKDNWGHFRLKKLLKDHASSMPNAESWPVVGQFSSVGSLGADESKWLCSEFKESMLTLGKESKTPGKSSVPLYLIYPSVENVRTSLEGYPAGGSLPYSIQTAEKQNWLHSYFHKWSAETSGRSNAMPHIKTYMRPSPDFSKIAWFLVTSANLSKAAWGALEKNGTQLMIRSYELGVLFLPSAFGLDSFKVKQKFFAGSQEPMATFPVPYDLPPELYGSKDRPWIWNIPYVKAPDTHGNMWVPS
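Signal: AlphaScreen proximity between streptavidin donor and anti-FITC acceptor beads on intact substrate. Reaction: Tdp1 1 nM, substrate 15 nM final, 5 min RT after 15 min compound preincubation.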
IL1B secr inh: qHTS for Inhibitors of Inflammasome Signaling: IL-1-beta AlphaLISA Primary Screen; THP-1 LPS/ATP IL-1B secretion, AlphaLISA, 16 h; hits give low values; activity change, % at 57.5 µM; AID 743279, 2014; hit rate 4.7% among 360,000; in the data active = activity change below about -50%; inconclusive = mostly about -30% to -49%
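THP-1 cells pretreated 1 hr with compounds (up to 57.5 uM final), then stimulated with LPS (250 ng/mL final) plus ATP (1.25 mM final); secreted IL-1B measured by AlphaLISA after 16 hr, decreased signal indicating inhibition.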
DT40 TDP1 no CPT: qHTS for Inhibitors of human tyrosyl-DNA phosphodiesterase 1 (TDP1): qHTS in cells in absence of CPT; DT40 Tdp1-/- hTDP1 cells, no CPT, ATP luminescence, 48 h; Potency, µM (series often up to 46.2 µM), most hits filed as inhibitors; hit rate 15% among 420,000; AID 686978, 2013; also: nearly all actives have a fitted effect of over 55% in size
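Luminescent ATP content (CellTiter-Glo) served as the growth readout. Knockout chicken DT40 cells expressing human TDP1 were exposed to compounds without camptothecin for a minimum 48 hr at 37 °C.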
HepG2 tox: qHTS for Inhibitors of TGF-b: Cytotox Counterscreen. HepG2 CAGA-GFP viability, ATP luminescence, 18 h. Potency, µM (top dose mostly 46.1 µM), usual class: cytotoxic. hit rate 0.76% among 410,000
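HepG2 CAGA-GFP cells (1000/well, DMEM with 1% FBS) received compound, then TGF-beta at 500 pg/mL final, and were incubated 18 hours at 37 degrees C. Viability was read by CellTiter-Glo luminescence. Media-only wells were set as complete cell-killing and DMSO as no toxicity.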
TDP1 cell CPT: qHTS for Inhibitors of human tyrosyl-DNA phosphodiesterase 1 (TDP1): qHTS in cells in presence of CPT; chicken DT40 Tdp1-/-;hTDP1 cells + 20 nM CPT, ATP luminescence, 48 h; Potency, µM (series often up to 46.2 µM), usual class: inhibitors; hit rate 12% among 420,000; also: nearly all actives have a fitted effect of over 55% in size
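Cell growth measured by CellTiter-Glo luminescence after a minimum 48 h, 37 C compound exposure with 20 nM CPT in Tdp1-knockout DT40 cells stably expressing hTDP1, seeded 400/well; qHTS titration format.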
TGFb SMAD3 inh: qHTS for Inhibitors of TGF-b; HepG2 CAGA-GFP TGF-b/SMAD3 reporter, GFP fluorescence, 18 h; TGF-beta stimulated, 500 pg/mL final; Potency, µM (series often up to 46.1 µM), hits mostly inhibitors; hit rate 1.2% among 410,000; AID 588855, 2011; also: nearly all actives have a fitted effect of over 65% in size
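Read-out: total well GFP (ex488/em500-530) summed from mean per-cell fluorescence. Cells: HEPG2 CAGA-GFP, 1% FBS DMEM, 18 h at 37 degrees C with 500 pg/mL final TGF-beta. Unstimulated wells served as the full-inhibition control; stimulated DMSO wells = 0%.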
Large screens that a line does not name were inactive. Unless noted, calls follow the shape of the dose curve; as a rule, active = well fitted curve in the direction sought with a large enough effect; inconclusive = small, poorly fitted or top-dose-only effect, or another doubt; inactive = no such curve, though single readings can be large; an effect the other way counts as inactive or inconclusive.

CCCOc1ccc(CSC(=N)N)cc1C(=O)OC	IL1B secr inh -57.4, DT40 TDP1 no CPT inconclusive, TDP1 cell CPT inconclusive
O=C(NCc1cccc(F)c1)c1cccc2c1C(=O)c1ccc(N3CCCC3)cc1S2(=O)=O	DT40 TDP1 no CPT 12µM, TDP1 cell CPT inconclusive
CC(=O)c1nn(-c2ccc(Cl)cc2)cc1C(=O)c1ccc(C)cc1	DT40 TDP1 no CPT inconclusive (no result: TDP1 inh, IL1B secr inh)
O=C(COc1ccc(Cl)cc1Cl)Nc1ccc(C(=O)Nc2ccccc2C(=O)O)cc1	TDP1 inh 50µM
COc1cc(OC)c(OC)cc1/C=C1\SC(N2CCCCC2)=NC1=O	DT40 TDP1 no CPT inconclusive (no result: TDP1 inh)
COc1cc2c(cc1OC)CN(C(=O)CCOc1ccccc1C)CC2	DT40 TDP1 no CPT 21µM, TDP1 cell CPT inconclusive
COc1cc(C(=O)Oc2ccccc2/C=N/NC(=O)c2ccc(C)c(Cl)c2)cc(OC)c1OC	DT40 TDP1 no CPT 0.92µM, TDP1 cell CPT 1.2µM, TGFb SMAD3 inh inconclusive
COc1ccc(-c2ccnc(-c3ccc(O)cc3)n2)cc1	DT40 TDP1 no CPT 1.8µM, TDP1 cell CPT 1.6µM
Cc1ccc(CNC(=O)CN(C)S(=O)(=O)c2ccc(Br)s2)cc1	DT40 TDP1 no CPT inconclusive (no result: IL1B secr inh)
CCN(CC(=O)NC(=O)NCc1ccco1)Cc1nc2ccccc2c(=O)[nH]1	DT40 TDP1 no CPT 4.61µM, TDP1 cell CPT 4.61µM
CCc1ccc(/C=C/C(=O)C2C(=O)c3ccccc3C2=O)cc1	IL1B secr inh inconclusive, DT40 TDP1 no CPT inconclusive, TDP1 cell CPT inconclusive
CCC(=O)N1c2ccc(S(=O)(=O)CCC(=O)Nc3ccc(Br)c(C)c3)cc2CC1C (stereo not given)	DT40 TDP1 no CPT 21µM, TDP1 cell CPT 18µM, TGFb SMAD3 inh inconclusive (no result: IL1B secr inh)
CCOc1cccc(C(=O)Nc2cccc(-c3nnc(-c4ccc(C)cc4)o3)c2)c1	DT40 TDP1 no CPT inconclusive, TDP1 cell CPT 18.4µM
Cc1ccc(Cn2cnc3c(cnn3C(C)(C)C)c2=O)cc1F	none (no result: TDP1 inh, IL1B secr inh, DT40 TDP1 no CPT, TDP1 cell CPT)
CCOC(=O)CNC(=O)CNC(=O)c1ccc(OCC(C)C)cc1	DT40 TDP1 no CPT 21µM, TDP1 cell CPT inconclusive
CN(Cc1ccccc1)c1ccc(S(=O)(=O)N2CCC(C(=O)O)CC2)cc1[N+](=O)[O-]	none
Cc1cc(C(C)(C)C)cc(C)c1S(=O)(=O)N1CC(=O)Nc2ccccc21	IL1B secr inh -62.5, HepG2 tox 12.6µM, TDP1 cell CPT inconclusive, TGFb SMAD3 inh inconclusive (no result: TDP1 inh)
Cc1ccc(C(=O)Nc2sc(C)c(-c3ccccc3)c2C(N)=O)cc1[N+](=O)[O-]	DT40 TDP1 no CPT 18µM, TDP1 cell CPT 13µM
COCCNC(=O)C[C@H]1C[C@H]2c3cc(NS(=O)(=O)c4ccc(F)cc4)ccc3O[C@H]2[C@H](CO)O1	DT40 TDP1 no CPT inconclusive, TDP1 cell CPT inconclusive (no result: TDP1 inh)
Cc1ccc(NC(=S)NCc2ccccc2)cc1C	DT40 TDP1 no CPT inconclusive (no result: TDP1 inh)
O=C(c1ccncc1)N(c1ccc2oc3c(c2c1)CCCC3)S(=O)(=O)c1ccc(F)cc1	IL1B secr inh -138, DT40 TDP1 no CPT inconclusive, TDP1 cell CPT inconclusive, TGFb SMAD3 inh inconclusive
COc1ccccc1CNC(=O)C1CCCN(S(=O)(=O)c2cccs2)C1 (stereo not given)	none
CC(C)C[C@H]1CN(CCCC[C@H]2CNC(=O)C(=O)N2Cc2ccccc2)C(=O)C(=O)N1CCC1CCCCC1	DT40 TDP1 no CPT inconclusive, TDP1 cell CPT inconclusive (no result: TDP1 inh, HepG2 tox, TGFb SMAD3 inh)
O=c1c(-c2cc(-c3ccccc3)nc3c2COc2ccccc2-3)coc2ccc(Cl)cc12	none (no result: IL1B secr inh)
CCCOc1ccc(NC(=O)CC2C(=O)N(c3ccccc3)C(=O)N2CCC(C)C)cc1 (stereo not given)	DT40 TDP1 no CPT 14.6µM, TDP1 cell CPT inconclusive, TGFb SMAD3 inh inconclusive (no result: IL1B secr inh)

From PubChem
